Rows were chosen to be rich in hits. Some 21% of all compounds tested hit in one or more screens of this group.
NS1 inh = inhibitors of influenza NS1 protein function; AID 2326; Potency, µM (series often up to 46.1 µM), for inactives: at the top dose activity, positive = more growth; actives 0.4% (n = 270,000); calls by dose curve; also: potency is read from the fitted curve at half-maximal effect; actives are rising curves; nearly all actives have a fitted effect of over 50% in size
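Read-out: OD600 growth recovery of NS1-expressing budding yeast. Cells grown overnight at 30C in -URA glucose medium, washed, resuspended and diluted 1:100 in 2% galactose assay medium, pH 6.0. Same strain lacking NS1 served as positive control.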
Cycloheximide cs = counter-screen for Shiga toxin inhibitors: cycloheximide protein synthesis inhibition. max response, %. actives 12% (n = 300,000). cell reporter, cycloheximide protein synthesis inhibition counterscreen. AID 2314; in the data active = max response mostly above about 13%, no sharp cut-off; inactive = mostly below about 14%; also: read at 38.3 µM for the half of the compounds with a filed dose; 0% is about no effect
SARS PLP yeast = blocks SARS-CoV papain-like protease in a yeast assay; AID 485353; S. cerevisiae expressing SARS-CoV PLpro, growth rescue; actives 0.19% (n = 330,000); Potency, µM (titrated, usually from 32.9 µM), for inactives: at the highest dose activity, positive = growth rescue, actives largely listed as activators; calls by dose curve; also: potency is read from the fitted curve at half-maximal effect; 0% is about no effect; nearly all actives have a fitted effect of over 55% in size
Pf growth 96h = P. falciparum growth inhibition at 96 hour, primary screen for plastid delayed-death inhibitors | P. falciparum luciferase reporter growth, 96 h | Potency, µM (series often up to 28.7 µM), for the others: top-dose activity change, negative = inhibition, usual class: inhibitors | actives 6.9% (n = 320,000); also: potency is read from the fitted curve at half-maximal effect; % is scaled to controls: 0 for no effect and ±100 for the full control effect
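Readout is luminescence from an integrated firefly luciferase in P. falciparum. Red cells, 2% hematocrit and 0.05% parasitemia final, were cultured with compound through two parasite generations (96 hours) at 37 C, 5% CO2.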
Shiga toxin inh = inhibitors of Shiga toxin in Vero cells; Vero cells, Shiga toxin protein synthesis inhibition reporter; inhibition, % at 38.7 µM; actives 9.2% (n = 290,000); in the data active = inhibition mostly above about 28%, no sharp cut-off; inactive = mostly below about 43%; also: 0% is about no effect
Pf growth 48h = P. falciparum growth inhibition at 48 hours (one generation). P. falciparum luciferase growth in erythrocytes, 48 h. Potency, µM (doses to about 28.7 µM), for the others: top-dose activity change, negative = inhibition, hits mostly inhibitors. actives 5.9% (n = 310,000). AID 504832; also: potency is read from the fitted curve at half-maximal effect; % is scaled to controls: 0 for no effect and ±100 for the full control effect
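Parasite viability was followed by luminescence of a genomically integrated firefly luciferase. Cultures held 0.1% parasitemia at 2% hematocrit (final), incubated under 5% CO2 at 37 C.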
Starred values were filed as active, the others as inactive; i = inactive; ? = inconclusive; . = not tested or not shown; + = active, no number; [ ] = dose if it differs, or a comment. Unless noted, calls follow the shape of the dose curve; as a rule, active = well fitted inhibition curve with a large enough effect; inconclusive = small, poorly fitted or top-dose-only effect, or another doubt; inactive = no such curve, though single readings can be large or run the other way.

SMILES | NS1 inh | Cycloheximide cs | SARS PLP yeast | Pf growth 96h | Shiga toxin inh | Pf growth 48h
O=C(c1cccc(S(=O)(=O)N2CCCCCC2)c1)N1CCN(c2ccccc2F)CC1 | -13% | 1 | -1% | 12% | -5 | 12µM*
O=C(O)c1cccc(NS(=O)(=O)c2ccc3c(c2)C(=O)c2ccccc2C3=O)c1 | 4% | 16* | 0% | -18% | 20 | 24%
Cc1cccc(Nc2c3c(nc4ccccc24)CCC3)c1 | -41% | -2 | -1% | ? | -6 | 12µM*
O=C(NCC1CCCO1)c1cc2ccccc2oc1=O (stereo not drawn) | 0% | 37* | 1% | -13% | 96* | 57%
CCOCC(=O)Nc1nc2ccc(C)cc2s1 | -2% | 43* | ? | 5% | 85* | i
O=C1CN(C(=O)CNCc2ccccc2Cl)c2ccccc2N1 | 1% | 1 | -1% | ? | 25 | 3%
CCCCc1ccc(NC(=S)Nc2cccnc2)cc1 | -4% | 9 | -9% | 23% | 3 | 15%
N#CC1=C2N=C(N)c3ccccc3N2C2=C(C(=O)CCC2)C1c1ccc(Cl)cc1 (stereo not drawn) | ? | -2 | 10% | 6% | -18 | ?
Cc1nc(C)c(-c2csc(Nc3ccc(O)cc3C)n2)s1 | 15% | 1 | 3% | ? | -7 | ?
Cc1cc(OCC(=O)N2CCC(O)CC2)c2c(C)cc(=O)oc2c1 | -1% | 1 | 2% | ? | -6 | 2%
CCC(=O)Nc1ccc(OCc2nc3ccccc3s2)cc1 | . | 44* | -1% | 11% | 117* | i
O=C(Cn1cnc2scc(-c3ccc(Br)cc3)c2c1=O)N1CCOCC1 | 1% | -2 | 1% | 14% | -10 | 5%
Cc1ccc(Nc2nc(-c3cccnc3)cs2)cc1C | -6% | 51* | -5% | ? | 96* | -33%
CCN(CC)S(=O)(=O)c1cc(C(=O)Oc2cccc(-c3cnc4ccccc4n3)c2)ccc1Br | 22% | 61* | -4% | . | 65* | 273%
CCCCCCCCCCCCCCCCCC[N+](C)(C)CCC[Si](OC)(OC)OC | . | . | . | -2% | . | -12%
C=CCNc1nc(N2CCCC2)nc2ccccc12 | -18% | -1 | -4% | . | -7 | 5.2µM*
COc1cccc(/C=N/Nc2ccc(C(=O)O)cc2)c1O | . | -12 | -11% | -24% | -27 | -56%
CCO[C@@H]1OC(C(=O)NCc2nc3ccccc3[nH]2)=C[C@H](c2ccc(C(F)(F)F)cc2)[C@H]1CCCO | 0% | 1 | 0% | 12µM* | -17 | ?
COc1ccc(Nc2cc3n(c(=O)n2)CCc2cc(OC)c(OC)cc2-3)cc1 | 8% | 17 | 1% | ? | 27 | ?
O=C(CSc1ccc(-c2cccs2)nn1)c1cccs1 | . | 46* | -2% | 10% | 104* | 46%
CC(=O)c1ccc(OC(=O)CCc2ccccc2)cc1 | -18% | -3 | -6% | 38% | -2 | 2%
CCc1ccc(NC(=S)Nn2cnnc2)cc1 | . | 11 | 1% | 9% | -15 | 17%
O=C(O)CSCC(=O)Nc1ccccc1SCCS(=O)(=O)c1ccc(Cl)cc1 | 2% | -4 | 0% | -7% | -5 | 3%
Cc1oc(CC(C)C)c(CN)c1C(=O)O | 3% | -2 | 3% | 5% | -6 | .
Cc1cc(C(=O)N[C@H](c2ccccc2)[C@@]2(C)C[C@@H]2[C@@H](C)C(=O)Nc2ccc3ccccc3c2)n(C)n1 | 7% | -3 | -5% | 3.7µM* | -16 | 2.6µM*
SMILES | NS1 inh | Cycloheximide cs | SARS PLP yeast | Pf growth 96h | Shiga toxin inh | Pf growth 48h
CN=C1c2ccccc2CN1c1cccc(C(=O)OC)c1 | -3% | 17 | 2% | ? | 0 | -11%
CCOc1cc(/C=C/c2cccc[n+]2C)ccc1O | -40% | 0 | -3% | 8.3µM* | -2 | 9.3µM*
CC(C)(CN1CCC(Cc2ccccc2)CC1)NS(=O)(=O)c1ccccc1 | -6% | 6 | -1% | -2% | 9 | 12µM*
CC(NC(=O)COC(=O)C1CC2CCCC(C1)C2=O)c1ccccc1 (stereo not drawn) | . | . | 4% | 8% | . | 15%
COc1ccc(C(=O)/C=C/c2ccc(OC(=O)c3cc(OC)c(OC)c(OC)c3)cc2)cc1 | 20% | 1 | 1% | 4.7µM* | -5 | 2.9µM*
O=C(O)c1nc(-c2ccccc2)n(-c2ccccc2)n1 | 0% | -2 | 17% | 41% | 13 | -8%
O=C1C=C(N(CCO)Cc2ccccc2)c2ccccc2C1=O | . | -1 | -13% | 0% | -13 | 3.7µM*
S=C(NCc1ccccc1)NCc1cccc(Cl)c1 | -57% | 13 | ? | 3.7µM* | -4 | 9%
CN1CCN(S(=O)(=O)c2ccc(NC(=O)c3cccc(S(=O)(=O)N4CCCC4)c3)cc2)CC1 | -5% | 4 | 0% | ? | -21 | 12µM*
O=C(Nc1ccccn1)c1sc2cccc(F)c2c1Cl | . | 14 | -2% | 35% | 11 | i
CCn1c(C)cc(/C=C2\NC(=O)N(CC(=O)Nc3cccc(C)c3)C2=O)c1C | ? | 1 | -7% | ? | -11 | ?
N/C(=N\OC(=O)c1cccc(C(F)(F)F)c1)c1cnccn1 | -3% | 30* | ? | 68% | 59* | 51%
N=c1oc2ccc(Cl)cc2cc1C(=O)NC1CCCCCC1 | 15% | 1 | 1% | 0% | -8 | 2%
O=C(COC(=O)C1=COCCO1)Nc1ccc2c(c1)OCO2 | 8% | 39* | 2% | 2% | 154 | 8%
Clc1ccccc1CN1CCc2sccc2C1 | 7% | -2 | -8% | . | 17 | -15%
COc1ccc(NS(=O)(=O)c2ccc(N3CCCC3)c(N)c2)cc1 | 11% | 7 | 0% | 7% | 5 | -8%
CC(=O)N1CCN(C(=O)c2cccc(S(=O)(=O)N3CCN(c4ccccc4)CC3)c2)CC1 | . | . | 1% | -30% | . | ?
O=C(CN1CCN(C(=O)c2ccccc2)CC1)Nc1cccc(S(=O)(=O)N2CCCC2)c1 | . | . | -4% | ? | . | ?
COc1ccccc1NC(=O)c1ccc2c(O)c(S(=O)(=O)c3ccccc3)c(=O)[nH]c2c1 | 12% | -1 | -4% | 12µM* | -5 | 26%
CCCCOc1c(C(=O)Nc2ccccc2)nnn1-c1ccccc1 | . | 7 | 1% | -8% | 22 | ?
N#CCc1nc(CSc2nc3ccccc3o2)cs1 | -15% | 25 | -5% | ? | 70* | 129%
COc1ccccc1N1C(=O)CC(c2ccccc2)CC1=O | . | . | 0% | 45% | . | 17%
COc1ccc(C)cc1-n1nnnc1SC(C)C(=O)NC1CCCC1 (stereo not drawn) | . | . | -1% | . | . | .
COc1ccc(S(=O)(=O)NCc2ccco2)cc1NC(=O)c1ccccc1 | 13% | 47* | 4% | -16% | 65* | -7%
O=C1NC(=O)/C(=C\c2ccc(Oc3ccc([N+](=O)[O-])cn3)cc2)S1 | -5% | 34* | 20% | -21% | 42* | 6%
CC(=O)Oc1ccc(C(=O)Nc2ccc(C3(C#N)CCCC3)cc2)cc1 | 26% | 12* | -1% | ? | 16 | -1%

Assay outcomes deposited in PubChem by National Center for Advancing Translational Sciences (NCATS).
